Test results published in PubChem BioAssay (NCATS).
Inconclusive results are not listed. Activity calls are given as the source filed them. Unless noted, calls follow the shape of the dose curve; as a rule, active = well fitted curve in either direction with a large enough effect (not every such curve was filed as active); inconclusive = small, poorly fitted or top-dose-only effect, or another doubt; inactive = flat fitted curve, though single readings scatter.

Assays:
[1] = target: Lysosomal acid glucosylceramidase (Homo sapiens) (UniProt P04062); assay: Glucocerebrosidase-p2 (AID 348; in the data active = potency below about 10 µM; also: potency is read from the fitted curve at half-maximal effect); details: purified GBA, blue fluorogenic substrate, 40 min
Method in brief: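 Compounds titrated from 0.6 nM upwards against 0.2 nM enzyme in pH 5.9 citric acid/KH2PO4, taurocholate, tween-20; blue fluorogenic substrate 80 uM, 40 min room temperature, stopped and read Ex 365/Em 440 for AC50.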

[2] = AP1 Signaling Pathway (AID 357); details: ME-180 AP-1-bla reporter, EGF-induced, beta-lactamase ratio, 5 h; at 7.69 µM (top of the series) unless noted; also: % is scaled to controls: 0 for no effect and ±100 for the full control effect
Method in brief: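 ME-180 cells with beta-lactamase reporter under AP-1 response element, stimulated with EC50 EGF; compounds tested in titration series, 5 h at 37 °C. CCF4 substrate added 2.5 h at room temperature; 460/530 nm emission ratio gave %activity and AC50.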

[3] = NFAT Signaling Pathway (AID 444); details: Jurkat NFAT-bla M1, carbachol, beta-lactamase ratio, 5 h; at 7.69 µM (top of the series) unless noted;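 also: carbachol stimulus at about its EC50 of 1 µM final; % is scaled to controls: 0 for no effect and ±100 for the full control effect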
Method in brief: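 Jurkat cells with NFAT-driven β-lactamase reporter and co-expressed M1 receptor, stimulated with carbachol (final 1 uM, ~EC50), compound titration, 5 h at 37 °C. CCF4 loaded 1 h at RT; 460/530 nm ratio gave %activity and AC50.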

[4] = Stat Signaling Pathway (AID 446); details: ME-180 SIE beta-lactamase reporter, IL-6 stimulated, 5 h; at 7.69 µM (top of the series) unless noted;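 also: ME-180 cervical cancer cells given 40 pM IL-6 alongside compound; SIE-controlled beta-lactamase reporter measured as 460/530 nm FRET emission ratio; % is scaled to controls: 0 for no effect and ±100 for the full control effect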
Method in brief: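 Reporter line: ME-180 cervical carcinoma, SIE-beta-lactamase. Treatment: compound with 40 pM IL-6, 5 hrs, 37 C, in low-serum OPTI-MEM with 10 mM HEPES pH 7.3. Detection: 460/530 nm fluorescence.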

[5] = target: Glucocorticoid receptor (Homo sapiens) (UniProt P04150); assay: GR-GFP Redistribution (AID 450;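 active = compounds whose dose series gives a full or clear partial fitted curve of increased nuclear translocation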; also: potency is read from the fitted curve at half-maximal effect); details: U2OS GR-GFP nuclear translocation, laser cytometry, 2 h
[6] = target: Glucocorticoid receptor (Homo sapiens) (UniProt P04150); assay: GR-EFC Redistribution (AID 451; calls by dose curve; also: potency is read from the fitted curve at half-maximal effect); details: CHO-K1 GR-EFC translocation, beta-gal luminescence, 2 h
Method in brief: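 CHO-K1 cells expressing nuclear EA and GR-ED fragments of b-gal; compounds titrated up to 46 uM final, 2 h at 37 C. GR nuclear translocation read as complemented b-gal luminescence after 1 h RT detection.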

[7] = target: Mitogen-activated protein kinase 10 (Mus musculus) (UniProt Q61831); assay: JNK3 AlphaScreen Assay (AID 530); details: JNK3 lysate, c-Jun phosphorylation; series mostly up to 57.1 µM;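 also: kinase came from lysate of stimulated human HepG2 cells; signal reports phosphorylation of biotinylated GST-cJun 1-79 at Ser73 with 10 µM ATP; % is scaled to controls: 0 for no effect and ±100 for the full control effect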
Method in brief: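 qHTS format: compounds tested as titrations against IL-1beta/TNF-alpha-activated HepG2 lysate JNK3 with biotin-GST-cJun substrate and 10 uM ATP at room temperature. Loss of anti-phospho-cJun AlphaScreen signal indicates inhibition.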

[8] = target: 3',5'-cyclic-AMP phosphodiesterase 4B (Homo sapiens) (UniProt Q07343); assay: qHTS Assay for Inhibitors of PDE-IV (AID 607; active = well fitted activation curve with a large enough effect in the main read-out, with a control signal flat, not every such curve was filed as active; also: % of control where 0% means no effect); details: HEK293 ACTOne CNG channel cells, membrane potential fluorescence; series mostly up to 22.9 µM
Method in brief: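 Cell-based read-out of cAMP via a modified cyclic nucleotide-gated channel and membrane potential dye (535/590 nm) in HEK293 cells expressing PDE4 endogenously. Compounds tested up to 22.9 uM final; 100 uM RO 20-1724 reference.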

[9] = target: Cytochrome P450 3A4 (Homo sapiens) (UniProt P08684); assay: qHTS Assay for Activators of Cytochrome P450 3A4 (AID 885; active = well fitted curve in the direction sought with a large enough effect; an effect the other way counts as inactive or inconclusive; also: nearly all actives have a fitted effect of over 65% in size); details: recombinant CYP3A4, Luciferin-PPXE luminescence, 60 min; series mostly up to 57.1 µM
Method in brief: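 Signal was normalized against complete inhibition by 57 uM ketoconazole. The reaction used 20nM CYP3A4 with 25uM Luciferin-PPXE, 10-min compound preincubation and a 60-min NADPH-supported step at RT.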

[10] = qHTS Assay for Identification of Small Molecule Agonists for Hypoxia Response Element Signaling Pathway (AID 914; active = well fitted activation curve with a large enough effect in the signal ratio, with a control signal flat, not every such curve was filed as active; the % refers to the signal ratio; also: potency is read from the fitted curve at half-maximal effect; as to activation: % of control where 0% means no effect); details: ME-180 (cervical carcinoma) HRE-bla reporter, beta-lactamase ratio, CoCl2, 17 h; activation: stronger effect = higher value
Method in brief: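 qHTS titration; ME-180 HRE-bla cells; EC50 CoCl2 co-treatment, 17 h at 37 degrees Celsius; CCF4 dye, ex 405nm, em 460nm and 530nm; %Activity from ratio; AC50.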

[11] = qHTS Assay for Lipid Storage Modulators (AID 1519; calls by dose curve); details: Drosophila S3 cells, BODIPY lipid droplet/cell ratio, laser cytometry, cells loaded with oleic acid; for activity change, negative = inhibition: at 57.5 µM (top of the series)
Method in brief: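 Cells seeded at 5,000 per well were treated with compounds over a concentration series and loaded with oleic acid (400 uM, as added). Lipid droplet fluorescence (488 nm excitation, 500-530 nm channel) was read by laser-scanning cytometry and normalized to 20 uM Triacsin C.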

[12] = Confirmation and Secondary Assay for Modulators of Hemoglobin Beta Chain Splicing at IVS2 654 locus (AID 910; active = well fitted curve in the direction sought with a large enough effect; an effect the other way counts as inactive or inconclusive;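 also: HeLa cells stably carrying EGFP split by mutant beta-globin IVS2-654 intron; % of control where 0% means no effect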); details: HeLa EGFP-654 splicing reporter, GFP fluorescence, 48 h; series mostly up to 38.3 µM
Method in brief: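 HeLa cells stably expressing EGFP interrupted by β-globin IVS2-654 intron, seeded overnight in Opti-MEM/2% FCS, then treated 2 days at 37 °C. Restored splicing read as total peak GFP intensity per well by laser scanning cytometry (488 nm excitation, 500–520 nm emission); 500 nM antisense PNA as control.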

[13] = Confirmation and Secondary Assay for Modulators of Hemoglobin Beta Chain Splicing at IVS2 705 locus (AID 930; active = well fitted curve in the direction sought with a large enough effect; an effect the other way counts as inactive or inconclusive;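 also: HeLa cells stably expressing the EGFP-705 splicing reporter; GFP fluorescence per well restored by corrected splicing of the IVS2-705 intron in EGFP; % of control where 0% means no effect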); details: HeLa EGFP-705 splicing reporter, GFP fluorescence, 48 h; series mostly up to 38.3 µM
Method in brief: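 Secondary splice-site specificity test uses HeLa expressing CMV-driven EGFP interrupted by IVS2-705; cells were treated 2 days at 37C with 500 nM antisense PNA as positive control.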

[14] = target: Ubiquitin carboxyl-terminal hydrolase 1 (Homo sapiens) (UniProt O94782); assay: Inhibitors of USP1/UAF1: Pilot qHTS (AID 504865; active = well fitted curve in the direction sought with a large enough effect; an effect the other way counts as inactive or inconclusive;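 also: rhodamine fluorescence freed from ubiquitin-rhodamine substrate followed over time; top concentration of the series differs between compounds; % is scaled to controls: 0 for no effect and ±100 for the full control effect; nearly all actives have a fitted effect of over 35% in size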); details: purified USP1/UAF1, Ub-rhodamine cleavage fluorescence; series mostly up to 54.9 µM
Method in brief: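 1nM USP1/UAF1 + cpd, 15 min RT; start w/ Ub-Rho 150nM final; kinetic FL 480/540 nm, 6 reads q60 s. Buffer 50mM HEPES pH 7.8, 0.5mM EDTA, 1mM TCEP, 0.01% Tween-20, 0.1 mg/ml BSA.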

[15] = target: Cytochrome P450 1A2 (Homo sapiens) (UniProt P05177); assay: p450-cyp1a2 (AID 410; calls by dose curve; also: potency is read from the fitted curve at half-maximal effect); details: recombinant CYP1A2, luciferin-ME demethylation, luminescence; series mostly up to 57 µM
Method in brief: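 Human CYP1A2 (20nM) demethylated Luciferin-ME at its Km (100uM) in 100mM KPO4. After 10 min compound preincubation, NADPH regeneration ran the reaction 60 min at room temperature. Luciferin was read by luminescence, normalized to 57 uM furafylline.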

[16] = target: Cytochrome P450 3A4 (Homo sapiens) (UniProt P08684); assay: qHTS Assay for Inhibitors and Substrates of Cytochrome P450 3A4 (AID 884; active = well fitted curve in the direction sought with a large enough effect; an effect the other way counts as inactive or inconclusive; also: potency is read from the fitted curve at half-maximal effect; nearly all actives have a fitted effect of over 50% in size); details: recombinant CYP3A4, Luciferin-PPXE luminescence; series mostly up to 57.1 µM
Method in brief: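 20 nM human CYP3A4 with 25 uM Luciferin-PPXE (at KM) in 200 mM KPO4, preincubated 10 min with compound; NADPH regeneration started a 60 min RT reaction. Luciferin detected by luminescence, normalized to 57 uM ketoconazole as full inhibition.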

[17] = measured here: cell count channel max response
[18] = measured here: lipid channel max response

Chain of Cytochrome P450 3A4 (Homo sapiens) (P08684 whole entry, looked up): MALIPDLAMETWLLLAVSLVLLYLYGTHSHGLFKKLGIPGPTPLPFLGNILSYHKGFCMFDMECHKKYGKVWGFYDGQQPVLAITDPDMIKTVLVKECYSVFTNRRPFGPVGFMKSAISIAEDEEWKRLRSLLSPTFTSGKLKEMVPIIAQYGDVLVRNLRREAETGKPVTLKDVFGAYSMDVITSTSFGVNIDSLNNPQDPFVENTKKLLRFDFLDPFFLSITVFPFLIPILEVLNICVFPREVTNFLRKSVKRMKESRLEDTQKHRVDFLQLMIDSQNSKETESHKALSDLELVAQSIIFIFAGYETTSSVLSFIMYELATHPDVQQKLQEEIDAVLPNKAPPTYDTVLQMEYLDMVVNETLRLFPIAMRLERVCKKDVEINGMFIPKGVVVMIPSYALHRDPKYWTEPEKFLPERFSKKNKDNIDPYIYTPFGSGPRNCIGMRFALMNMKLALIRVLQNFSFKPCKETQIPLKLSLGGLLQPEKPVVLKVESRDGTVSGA
Chain of Cytochrome P450 1A2 (Homo sapiens) (P05177 whole entry, looked up): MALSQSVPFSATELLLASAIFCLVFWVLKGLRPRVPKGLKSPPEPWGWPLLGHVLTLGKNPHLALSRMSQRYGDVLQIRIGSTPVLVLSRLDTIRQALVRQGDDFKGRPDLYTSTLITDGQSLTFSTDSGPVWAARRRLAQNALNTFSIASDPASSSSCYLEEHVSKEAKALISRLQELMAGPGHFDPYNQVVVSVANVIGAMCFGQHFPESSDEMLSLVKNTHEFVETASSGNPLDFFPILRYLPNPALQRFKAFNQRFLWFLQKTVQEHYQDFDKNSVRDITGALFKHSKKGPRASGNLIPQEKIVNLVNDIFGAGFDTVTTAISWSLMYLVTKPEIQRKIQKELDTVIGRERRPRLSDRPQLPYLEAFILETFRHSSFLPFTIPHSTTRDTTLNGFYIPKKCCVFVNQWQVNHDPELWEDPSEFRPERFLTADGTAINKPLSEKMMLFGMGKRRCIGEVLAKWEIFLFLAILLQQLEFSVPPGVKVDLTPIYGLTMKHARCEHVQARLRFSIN
Chain of 3',5'-cyclic-AMP phosphodiesterase 4B (Homo sapiens) (Q07343 whole entry, looked up): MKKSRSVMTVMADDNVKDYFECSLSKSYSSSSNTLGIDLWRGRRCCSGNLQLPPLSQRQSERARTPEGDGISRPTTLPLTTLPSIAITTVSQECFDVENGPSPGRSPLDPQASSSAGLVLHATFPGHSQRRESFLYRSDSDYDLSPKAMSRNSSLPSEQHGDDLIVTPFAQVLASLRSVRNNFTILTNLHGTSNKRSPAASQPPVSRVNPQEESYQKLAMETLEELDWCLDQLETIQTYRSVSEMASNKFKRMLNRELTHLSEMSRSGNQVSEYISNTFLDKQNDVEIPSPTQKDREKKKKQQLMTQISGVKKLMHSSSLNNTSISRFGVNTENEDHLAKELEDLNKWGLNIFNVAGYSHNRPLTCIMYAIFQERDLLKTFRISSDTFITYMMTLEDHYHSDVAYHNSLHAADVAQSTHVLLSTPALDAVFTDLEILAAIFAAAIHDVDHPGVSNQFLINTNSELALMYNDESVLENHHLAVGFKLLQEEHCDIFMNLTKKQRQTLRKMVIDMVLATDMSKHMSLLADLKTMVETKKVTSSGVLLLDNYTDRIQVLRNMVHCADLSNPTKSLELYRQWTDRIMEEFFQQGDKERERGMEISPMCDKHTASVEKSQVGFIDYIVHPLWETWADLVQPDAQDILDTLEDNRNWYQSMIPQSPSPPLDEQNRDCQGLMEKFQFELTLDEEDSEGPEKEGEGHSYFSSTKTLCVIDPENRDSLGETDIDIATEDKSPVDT
Chain of Glucocorticoid receptor (Homo sapiens) (P04150 whole entry, looked up, the tested form may be a part): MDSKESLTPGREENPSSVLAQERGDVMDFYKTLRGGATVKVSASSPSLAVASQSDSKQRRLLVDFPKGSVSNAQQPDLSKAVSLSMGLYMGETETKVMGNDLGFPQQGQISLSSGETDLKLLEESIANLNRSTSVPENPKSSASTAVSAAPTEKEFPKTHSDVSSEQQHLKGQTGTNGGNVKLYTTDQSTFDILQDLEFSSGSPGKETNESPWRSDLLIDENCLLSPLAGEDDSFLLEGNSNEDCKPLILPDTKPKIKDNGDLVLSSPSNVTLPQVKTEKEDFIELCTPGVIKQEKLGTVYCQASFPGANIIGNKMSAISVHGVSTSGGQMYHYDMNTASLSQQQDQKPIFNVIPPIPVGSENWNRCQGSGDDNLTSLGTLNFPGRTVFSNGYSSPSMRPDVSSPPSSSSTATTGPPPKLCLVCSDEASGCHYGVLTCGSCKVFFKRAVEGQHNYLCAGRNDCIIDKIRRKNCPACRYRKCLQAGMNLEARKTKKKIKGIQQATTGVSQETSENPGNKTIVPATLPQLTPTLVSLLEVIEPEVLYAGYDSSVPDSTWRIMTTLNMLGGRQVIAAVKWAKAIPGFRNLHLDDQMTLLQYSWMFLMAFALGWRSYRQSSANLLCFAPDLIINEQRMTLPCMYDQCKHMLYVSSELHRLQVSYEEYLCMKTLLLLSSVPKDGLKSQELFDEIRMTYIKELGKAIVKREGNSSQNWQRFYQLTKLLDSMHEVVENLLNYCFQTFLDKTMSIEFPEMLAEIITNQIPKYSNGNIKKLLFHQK
Chain of Lysosomal acid glucosylceramidase (Homo sapiens) (P04062 whole entry, looked up): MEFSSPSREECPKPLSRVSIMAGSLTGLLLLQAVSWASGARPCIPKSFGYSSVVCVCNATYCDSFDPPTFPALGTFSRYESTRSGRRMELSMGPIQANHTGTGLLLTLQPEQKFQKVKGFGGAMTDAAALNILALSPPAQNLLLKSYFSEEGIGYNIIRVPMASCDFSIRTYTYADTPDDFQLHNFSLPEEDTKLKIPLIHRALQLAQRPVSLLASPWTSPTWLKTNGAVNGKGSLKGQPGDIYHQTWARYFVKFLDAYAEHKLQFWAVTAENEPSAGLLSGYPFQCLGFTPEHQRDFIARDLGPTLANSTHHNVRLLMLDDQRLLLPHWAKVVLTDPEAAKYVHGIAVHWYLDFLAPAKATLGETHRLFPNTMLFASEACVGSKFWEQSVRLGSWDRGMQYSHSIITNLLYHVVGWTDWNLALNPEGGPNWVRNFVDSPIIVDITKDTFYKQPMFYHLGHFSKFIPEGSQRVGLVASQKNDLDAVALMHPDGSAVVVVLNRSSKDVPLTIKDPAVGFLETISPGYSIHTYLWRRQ
Chain of Ubiquitin carboxyl-terminal hydrolase 1 (Homo sapiens) (O94782 whole entry, looked up): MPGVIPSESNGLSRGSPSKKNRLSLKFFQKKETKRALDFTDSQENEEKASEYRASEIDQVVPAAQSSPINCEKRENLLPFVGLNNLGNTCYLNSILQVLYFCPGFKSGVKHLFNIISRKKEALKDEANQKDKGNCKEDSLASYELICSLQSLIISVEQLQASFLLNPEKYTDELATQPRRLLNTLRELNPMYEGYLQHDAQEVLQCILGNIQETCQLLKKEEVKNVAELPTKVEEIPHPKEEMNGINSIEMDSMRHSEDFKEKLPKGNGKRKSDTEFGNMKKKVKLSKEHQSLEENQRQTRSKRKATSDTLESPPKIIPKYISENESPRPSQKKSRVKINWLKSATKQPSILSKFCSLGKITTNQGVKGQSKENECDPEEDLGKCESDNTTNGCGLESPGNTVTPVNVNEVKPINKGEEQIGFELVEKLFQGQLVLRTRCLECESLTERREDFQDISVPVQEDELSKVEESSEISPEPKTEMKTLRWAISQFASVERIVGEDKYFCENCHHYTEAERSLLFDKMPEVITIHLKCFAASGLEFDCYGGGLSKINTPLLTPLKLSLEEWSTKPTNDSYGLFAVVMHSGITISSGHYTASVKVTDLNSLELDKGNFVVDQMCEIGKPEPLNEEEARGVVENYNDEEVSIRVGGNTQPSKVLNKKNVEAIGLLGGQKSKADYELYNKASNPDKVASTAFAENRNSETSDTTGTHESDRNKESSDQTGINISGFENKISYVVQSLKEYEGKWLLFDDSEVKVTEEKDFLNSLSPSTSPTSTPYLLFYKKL

SMILES	Potency [1]	activity change, negative = inhibition [2]	activity change, negative = inhibition [3]	activity, negative = inhibition [4]	Potency [5]	Potency [6]	Potency [7]	Potency [8]	Potency [9]	activation [10]	activity change, negative = inhibition [11]	max response [11, 17]	max response [11, 18]	Potency [12]	outcome [13]	Potency [14]	Potency [15]	Potency [16]	Potency [10]
O=c1c(-c2cc(F)cc(F)c2)nc2cnc(Oc3ccccc3)nc2n1C[C@H]1CCCO1	> 11.4 µM (inactive)	-12.8% (inactive)	-1.84% (inactive)	-1.6% (inactive)	> 9.22 µM (inactive)	> 46 µM (inactive)	inactive	inactive	inactive	3.51% (inactive)	-6.47% (inactive)	13.2%	10.1%						
CN1CCN(c2ccnc(-c3ccccc3C(F)(F)F)n2)CC1	> 11.4 µM (inactive)	8.46% (inactive)		3.89% (inactive)	> 46 µM (inactive)	> 46 µM (inactive)	inactive				3.24% (inactive)	-19.5%	-14.8%	inactive	inactive	inactive			
N#Cc1cccc(-c2nc(Nc3ccncc3)c3ccccc3n2)c1	2.09 µM (active)		-19.2% (inactive)	8.07% (inactive)	> 46 µM (inactive)	> 46 µM (inactive)	inactive	inactive	inactive		5.79% (inactive)	4.98%	11.4%	inactive	inactive		0.631 µM (active)		
Cc1cccc(CNc2cc(-c3cccc(NS(C)(=O)=O)c3)ncn2)c1	> 11.4 µM (inactive)		20% (inactive)	-17.8% (inactive)	> 46 µM (inactive)	> 46 µM (inactive)	inactive	inactive	inactive		-2.47% (inactive)	-3.18%	-3.48%	inactive		inactive	10 µM (active)	2 µM (active)	
Cc1ccccc1-c1cncnc1N1CCNCC1	> 11.4 µM (inactive)	-3.42% (inactive)	10.1% (inactive)	1.91% (inactive)	> 46 µM (inactive)	> 46 µM (inactive)	inactive	inactive			10.2% (inactive)	11%	18.8%	inactive	inactive	inactive			
CN(C)C(=O)c1ccc(-c2nc(NCc3cccnc3)c3ccccc3n2)cc1	> 11.4 µM (inactive)		9.73% (inactive)		> 46 µM (inactive)	> 46 µM (inactive)	inactive	inactive	inactive		8.76% (inactive)	17%	24.6%	inactive	inactive	inactive	10 µM (active)		3.16 µM (active)
